# Most compounds without a hit are left out; they make up all but 2.4% or so of the library.
# D2 ag-1 – agonists of human D2 dopamine receptor; activation, % at 2 µM; HEK293 T-REx D2 cells, calcium flux agonist mode; actives 0.53% (n = 340,000);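 active means activation over 3 SD above normal in the single-dose calcium agonist read, cut at about 30% in these data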; further: 0% is about no effect
# Target sequence (P14416 whole entry, looked up): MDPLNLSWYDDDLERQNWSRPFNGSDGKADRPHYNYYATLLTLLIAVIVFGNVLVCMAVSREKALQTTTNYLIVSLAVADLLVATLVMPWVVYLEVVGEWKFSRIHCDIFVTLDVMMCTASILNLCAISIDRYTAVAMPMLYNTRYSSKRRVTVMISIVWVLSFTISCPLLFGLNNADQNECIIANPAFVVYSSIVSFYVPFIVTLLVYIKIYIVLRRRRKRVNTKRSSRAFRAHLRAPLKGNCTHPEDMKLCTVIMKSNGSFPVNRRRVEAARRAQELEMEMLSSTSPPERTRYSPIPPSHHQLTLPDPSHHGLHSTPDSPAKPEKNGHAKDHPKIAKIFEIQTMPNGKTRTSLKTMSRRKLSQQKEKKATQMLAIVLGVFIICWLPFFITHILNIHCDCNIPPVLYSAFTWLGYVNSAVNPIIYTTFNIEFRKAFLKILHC
#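 Agonism is scored from calcium flux in a force-coupled, inducible HEK293 cell line expressing D2, read kinetically for 180 s after compound addition against dopamine controls.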
# D2 PAM-1 – positive allosteric modulators of human D2 dopamine receptor; potentiation, % (test concentration not listed); DiscoveRx D2 beta-arrestin cells, luminescence, 90 min; 100% = 57 uM dopamine signal; AID 624464; actives 0.23% (n = 360,000); P14416; in the data active means potentiation above about 50%; inconclusive means mostly about 30% to 49%
#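 PathHunter D2 cells, attached overnight at 37 deg C, received compound in DMSO plus dopamine at EC20 (50 nM final) for 90 min at 37 deg C. Beta-arrestin recruitment was read as luminescence after 1 h with detection reagent at ambient temperature.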
# D2 PAM-2 – positively modulates the human D2 dopamine receptor allosterically. HEK293 T-REx D2, calcium flux, EC20 dopamine potentiation. P14416. AID 485347. actives 0.34% (n = 340,000). potentiation, % at 10 µM;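 active means potentiation over 3 SD above the plate norm, cut at about 30% in these data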; further: 0% is about no effect
#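 Potentiation of an EC20 dopamine calcium response measured kinetically over 180 s, after a preceding 180 s compound-only read flagging agonists. Cells: inducible Hek293 Trex D2 line, 4000/well, cultured overnight at 30 C before dye loading.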
# D2 antagonist – D2 dopamine receptor (human) antagonism | P14416 | HEK293 TREx D2 cells, calcium flux, dopamine EC80 | inhibition, % at 10 µM | actives 2% (n = 340,000) | AID 485344; in the data active means inhibition above about 30%; inactive means below that, where a call was filed; further: 0% is about no effect
#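 Tetracycline-induced HEK293 TREx cells expressing D2 receptor forced-coupled to calcium signalling, loaded with no-wash calcium dye. Compounds added and calcium flux read 180 s, then dopamine added at EC80 and read a further 180 s.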
# D2 ag-2 – agonists of human D2 dopamine receptor (beta-arrestin) | P14416 | DiscoveRx PathHunter D2 beta-arrestin, luminescence, 90 min; 100% = 57 uM dopamine signal | activation, % (test concentration not listed) | actives 0.084% (n = 360,000); in the data active means activation above about 40%; inconclusive means between about 15% and that limit
#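 DiscoveRx PathHunter D2 beta-arrestin cells (2,100/well) attached overnight, then compound-stimulated 90 min at 37 C in HBSS/10 mM HEPES/0.1% Tween-20 buffer; beta-galactosidase complementation read by luminescence after 1 h at ambient temperature. Dopamine 57 uM final (EC100) as control.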
# D3 arrestin ag – confirmation of human D3 dopamine receptor agonists, beta-arrestin; actives 4% (n = 2,300); Potency, µM (highest dose often 76.9 µM), inactives show at the highest dose activation, hits mostly activators; shares compounds with D2 ag-1; DiscoveRx D3 beta-arrestin cells, luminescence, 90 min; AID 720506;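 further: potency means the concentration at half of the fitted maximal effect; 100% = dopamine control response; nearly all actives have a fitted effect of over 70% in size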
# D2 ag-3 – D2 receptor agonism, beta-arrestin counterscreen; shares compounds with D2 ag-1; DiscoveRx PathHunter D2 beta-arrestin, luminescence, 90 min; response scale: percent relative to full dopamine signal; Potency, µM (top dose mostly 76.9 µM), for inactives: top-dose activation, hits mostly activators; actives 5.9% (n = 2,300); AID 720507; further: potency means the concentration at half of the fitted maximal effect; % of control where 0% means no effect; nearly all actives have a fitted effect of over 70% in size
# Starred values were filed as active, the others as inactive; ? = inconclusive; nt = no result given. Unless noted, the call rests on the fitted dose curve; in most records, active means well fitted activation curve with a large enough effect; inconclusive means small, poorly fitted or top-dose-only effect; inactive means flat fitted curve, though single readings scatter.
SMILES,D2 ag-1,D2 PAM-1,D2 PAM-2,D2 antagonist,D2 ag-2,D3 arrestin ag,D2 ag-3
CCN(CC)C(=O)CN1C(=O)COc2ccc(S(=O)(=O)N3CCOCC3)cc21,0,nt,-1,nt,nt,nt,nt
C#CCNC(=O)C1=C[C@@H](c2ccc(C#C)cc2)[C@H](CCCO)[C@@H](OCC)O1,0,10,1,32*,1,5%,-3%
CCOC(=O)C1CCN(CC(O)COc2ccc(S(=O)(=O)N3CCCC3)cc2[N+](=O)[O-])CC1 (stereo not drawn),36*,-34,-23,12,-2,nt,nt
CC(=O)CSc1nc2nccnc2[nH]1,nt,-7,nt,nt,-5,nt,nt
COc1ccc(NC(=O)CSc2nnc(-c3ccncc3)n2-c2ccccc2)cc1,0,nt,11,nt,nt,nt,nt
O=c1n(CCCN2CCN(c3cccc(Cl)c3)CC2)nc2ccccn12,41*,-25,-23,52*,-4,-7%,7%
O=C(O)c1ccc(CSc2nc3ccccc3c(=O)n2-c2ccccc2)cc1,58*,26,-18,48*,6,0%,-3%
COc1ccc(S(=O)(=O)N2CCC(N3CCN(c4ccccc4)CC3)CC2)cc1,74*,nt,-12,61*,nt,20%,?
COc1ccc(C(C)(O)c2nc(-c3cccc(NC(C)=O)c3)cs2)cc1 (stereo not drawn),nt,-1,nt,nt,10,nt,nt
CCN1CCN(C(=O)c2ccc3c(c2)N(Cc2ccc(Cl)cc2)C(=O)c2ccccc2S3(=O)=O)CC1,nt,nt,-23,nt,nt,nt,nt
CC(CCc1ccc(O)cc1)N(C)CCc1ccccc1 (stereo not drawn),39*,-16,-25,91*,-1,1%,0%
O=C(c1ccco1)N1CCN(Cc2ccc(F)cc2Cl)CC1,79*,23,-26,58*,?,29%,?
CC(C)(C)OC(=O)N1CCN(C(=O)c2[nH]cnc2C(=O)NCc2ccccc2)CC1,0,-10,-3,-3,-4,-3%,-2%
CCCOc1ccc(C(=O)NCC2OCCc3ccccc32)cc1 (stereo not drawn),nt,nt,-10,nt,nt,nt,nt
Nc1ccc(C(=O)c2cccs2)cc1[N+](=O)[O-],0,-15,7,19,-2,-4%,-5%
COc1ccccc1OC1OC2COC(c3ccco3)OC2C(O)C1NC(C)=O (stereo not drawn),1,-13,-10,-11,2,nt,nt
O=C1CSC(c2cccnc2)N1Cc1cccnc1 (stereo not drawn),0,7,-1,-17,-2,nt,nt
COc1ccc(C=NCC2OCCc3ccccc32)cc1OC (stereo not drawn),47*,0,-23,-4,-2,8%,13%
Cc1ccc(S(=O)(=O)N2CCOCC2)cc1C(=O)N1CCN(c2ncccn2)CC1,36*,25,-16,-27,6,-8%,-1%
c1ccc(N2CCN(c3ncnc4[nH]ncc34)CC2)cc1,0,nt,1,nt,nt,nt,nt
Cc1cc(Cn2nc(-c3ccccc3C)cc2C(=O)O)on1,-1,-8,-6,-1,-2,-8%,-3%
O=C1C2C3C=CC(C3)C2C(=O)N1c1ccccc1 (stereo not drawn),nt,-8,nt,nt,-3,nt,nt
CCCc1cc(=O)oc2cc(C)cc(OCC(=O)NC(Cc3c[nH]c4ccc(O)cc34)C(=O)O)c12 (stereo not drawn),0,-2,8,-24,-4,nt,nt
O=C(Nc1cccc(Cl)c1)c1ccc(F)c(S(=O)(=O)NCc2ccc3c(c2)OCO3)c1,-2,-8,-1,2,5,3%,4%
Cc1ccc(N/C(N)=N/c2nc(C)cc(C)n2)cc1,80*,-27,-34,31*,0,-4%,4%
CCOc1ccc(CN2CCN(C(=O)c3ccco3)CC2)cc1,nt,57*,nt,nt,54*,?,4.5µM*
